These results are taken from PubChem BioAssay (NCATS).

Test [1] addresses Furin (Homo sapiens) (UniProt P09958). The test is described as follows: Furin counterscreen qHTS for Zika virus inhibitors (AID 1347149).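 For activity change, negative = inhibition: purified recombinant full-length human furin enzyme at 5 nM; fluorescence gain from furin cutting a BOC-RVRR-AMC peptide substrate over 15 min; top concentration of the series differs between compounds; plate controls were no-inhibitor control for no effect and no-enzyme control for full effect.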 Note: nearly all actives have a fitted effect of over 70% in size. Note: potency is the fitted concentration of half-maximal effect. The essentials: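 Fluorogenic cleavage of BOC-RVRR-AMC (2 microM final, Km ~15 µM) was monitored (ex 340, em 450 nm) at 37C after 15 min RT preincubation of 5 nM furin with compounds in HEPES pH 7.0 buffer with CaCl2 and Triton X-100. Percent inhibition was fitted to a 4-parameter Hill curve.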

The nature of test [2]: Confirmatory screen GU Rhodamine qHTS for Zika virus inhibitors qHTS (AID 1347157).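 For activity change, negative = inhibition: plate controls were no-inhibitor wells for no effect and no-enzyme wells for full effect.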 Note: nearly all actives have a fitted effect of over 70% in size. Note: potency is the fitted concentration of half-maximal effect. The essentials:
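Compounds, tested up to 114 microM, were incubated for 15 minutes with 25 nM unlinked NS2B-NS3 protease at pH 8.0. Cleavage of 1.5 microM Rhodamine110 substrate was then followed by fluorescence for 15 minutes.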
For orientation: qHTS replaces the single test concentration by a dilution series.

Test [3] can be described thus: ZIKV-mCherry secondary qHTS for Zika virus inhibitors (AID 1347158). For activity change, negative = inhibition: top concentration of the series differs between compounds. Note: potency is the fitted concentration of half-maximal effect. The essentials: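 Vero cells (5,000/well) were given compound, then infected with ZIKV-mCherry at MOI 1 for 48–72 h at 37 °C. After PFA fixation and Hoechst staining, imaging gave percent mCherry-positive cells. The positivity threshold was RFU above 450, 3 SD over negative controls.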
Test [4] concerns Zika virus NS2B-NS3 protease (linked). The test is described as follows: 384 well plate NINDS AMC confirmatory qHTS for Zika virus inhibitors (AID 1347163).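 For activity change, negative = inhibition: linked protease at 5 30 or 60 nM final depending on run; fluorescence of AMC released from Ac-VKTGKR-AMC peptide cleaved by the protease; top concentration of the series differs between compounds; 0% = no-inhibitor control and -100% = no-enzyme control.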 Note: nearly all actives have a fitted effect of over 50% in size. Note: potency is the fitted concentration of half-maximal effect. The essentials: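 Linked NS2B-NS3 protease (final 5 nM, 30 nM or 60 nM) was preincubated with compounds (final up to 1 mM) for ~15 minutes. Ac-VKTGKR-AMC substrate (final 30 microM) then reacted for 25 minutes at room temperature in the dark. Fluorescence (ex 355/em 460 nm) was normalized to no-enzyme and no-inhibitor controls.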

Test [5] deals with Zika virus NS2B-NS3 protease (linked construct). The test is described as follows: 384 well plate NINDS Rhodamine confirmatory qHTS for Zika virus inhibitors (AID 1347164).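 Note: fluorescence from protease cleavage of Ac-LKRR-rhodamine 110 substrate; potency is the fitted concentration of half-maximal effect; nearly all actives have a fitted effect of over 65% in size.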 The essentials:
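Enzyme (final 5/30/60 nM) + cpd (DMSO), ~15 min; add Ac-LKRR-Rd 10 microM final; 25 min RT, dark; FI ex 485/em 538; normalized to no-enzyme, no-inhibitor ctrls; aprotinin intraplate ctrl.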

Test [6] concerns the target Cytochrome P450 3A4 (Homo sapiens) (UniProt P08684). The test is described as follows: qHTS Assay for Activators of Cytochrome P450 3A4 (AID 885). Note: nearly all actives have a fitted effect of over 65% in size. The essentials: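 Steps: enzyme/substrate mix dispensed; compound added, 10 min RT; NADPH regeneration solution added, 60 min RT; luciferin detection buffer stops reaction; 20 min later luminescence measured.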
Test [7] is described as follows: Confirmation and Secondary Assay for Modulators of Hemoglobin Beta Chain Splicing at IVS2 654 locus (AID 910).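 Note: HeLa cells stably carrying EGFP split by mutant beta-globin IVS2-654 intron; % of control where 0% means no effect.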 The essentials: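 HeLa cells stably expressing EGFP interrupted by β-globin IVS2-654 intron, seeded overnight in Opti-MEM/2% FCS, then treated 2 days at 37 °C. Restored splicing read as total peak GFP intensity per well by laser scanning cytometry (488 nm excitation, 500–520 nm emission); 500 nM antisense PNA as control.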

The nature of test [8]: Confirmation and Secondary Assay for Modulators of Hemoglobin Beta Chain Splicing at IVS2 705 locus (AID 930).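 Note: HeLa cells stably expressing the EGFP-705 splicing reporter; GFP fluorescence per well restored by corrected splicing of the IVS2-705 intron in EGFP; % of control where 0% means no effect.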 In short, it runs like this: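 Read-out: total peak GFP fluorescence per well (488 nm excitation, 500-520 nm emission) by laser-scanning cytometry. Cells: HeLa EGFP-705 splicing reporter, 2 days compound exposure in Optimem/2% FCS.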
Test [9] in a line: qHTS Assay for Lipid Storage Modulators (AID 1519; calls by dose curve; for activity change, negative = inhibition: % is set by controls: 0 for no effect and ±100 for the full control effect). As to conditions: Drosophila S3 cells, BODIPY lipid droplet/cell ratio, laser cytometry, cells loaded with oleic acid. The essentials: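 Cells seeded at 5,000 per well were treated with compounds over a concentration series and loaded with oleic acid (400 uM, as added). Lipid droplet fluorescence (488 nm excitation, 500-530 nm channel) was read by laser-scanning cytometry and normalized to 20 uM Triacsin C.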

The nature of test [10]: Confirmatory screen NINDS Rhodamine qHTS for Zika virus inhibitors (AID 1347161).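 For activity change, negative = inhibition: purified Zika NS2B-NS3 protease with linked NS2B cofactor domain and Rhodamine110 peptide substrate; plate controls were no-inhibitor control for no effect and no-enzyme control for full effect.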 Note: nearly all actives have a fitted effect of over 60% in size. Note: potency is the fitted concentration of half-maximal effect. In short, it runs like this: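 qHTS dose-response: 25 nM linked protease, pH 8.0 Tris/Tween buffer, cpd titration, 15 min RT preinc, 1.5 microM Rhod110 peptide, 15 min reaction (~15% conversion), Ex480/Em540; 4-parameter Hill fit.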
Test [11] is described as follows: Tertiary RLuc qRT-PCR qHTS assay for Zika virus inhibitors (AID 1347169). Note: top concentration of the series differs between compounds; % is set by controls: 0 for no effect and ±100 for the full control effect; nearly all actives have a fitted effect of over 55% in size. In short, it runs like this:
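Vero, 1,000 cells/well, o/n 37 C; cpd pinned in DMSO; ZIKV-RLuc Cambodian, MOI 1-2, 48-72 h 37 C; live-cell RLuc substrate, lum read at 1-1.5 h.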
On the technique in general: Real-time PCR tracks product formation cycle by cycle.

Test [12] deals with Tyrosyl-DNA phosphodiesterase 1 (Homo sapiens) (UniProt Q9NUW8). The test is described as follows: Confirmation Assay for Inhibitors of Tyrosyl-DNA Phosphodiesterase (TDP1) (AID 489007). Note: potency is the fitted concentration of half-maximal effect; nearly all actives have a fitted effect of over 40% in size. As to conditions: recombinant human TDP1 enzymatic activity, dose-response. The essentials:
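Recombinant human Tdp1 (1 nM final), expressed in E. coli, preincubated 15 min with compound. Then 15 nM 5'-biotin/3'-phosphotyrosine-FITC DNA substrate added for 5 min at room temperature. AlphaScreen beads (10 ug/ml) added for 10 min; cleavage gives signal loss.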

Test [13] addresses Rap guanine nucleotide exchange factor 3 (Homo sapiens) (UniProt O95398). The test is described as follows: Confirmatory qHTS for antagonist of cAMP-regulated guanine nucleotide exchange factor 3 (EPAC1) (AID 1645880). Note: potency is the fitted concentration of half-maximal effect; nearly all actives have a fitted effect of over 55% in size. The essentials: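 Nucleotide exchange uses 100 nM EPAC1, 250 nM RAP1B-BODIPY-GDP and 50 uM GDP, with compounds in a concentration-titration series. After 5 min at room temperature, fluorescence (480 nm ex/540 nm em) is read every 5 min for 30 min. Data are normalized to control ATA and DMSO.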

Test [14] shares this target. The test is described as follows: Confirmatory qHTS for agonist of cAMP-regulated guanine nucleotide exchange factor 3 (EPAC1) (AID 1645881).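 Note: EPAC1 catalysed release of BODIPY-GDP from Rap1B seen as fluorescence loss; 100% = effect of cAMP agonist control; nearly all actives have a fitted effect of over 75% in size.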
The target of test [15] is Rap guanine nucleotide exchange factor 4 (Homo sapiens) (UniProt Q8WZA2). The test is described as follows: Confirmatory qHTS for agonist of cAMP-regulated guanine nucleotide exchange factor 4 (EPAC2) (AID 1645884). Note: % is set by controls: 0 for no effect and ±100 for the full control effect; nearly all actives have a fitted effect of over 65% in size.
Chain of Rap guanine nucleotide exchange factor 4 (Homo sapiens) (Q8WZA2 whole entry, looked up): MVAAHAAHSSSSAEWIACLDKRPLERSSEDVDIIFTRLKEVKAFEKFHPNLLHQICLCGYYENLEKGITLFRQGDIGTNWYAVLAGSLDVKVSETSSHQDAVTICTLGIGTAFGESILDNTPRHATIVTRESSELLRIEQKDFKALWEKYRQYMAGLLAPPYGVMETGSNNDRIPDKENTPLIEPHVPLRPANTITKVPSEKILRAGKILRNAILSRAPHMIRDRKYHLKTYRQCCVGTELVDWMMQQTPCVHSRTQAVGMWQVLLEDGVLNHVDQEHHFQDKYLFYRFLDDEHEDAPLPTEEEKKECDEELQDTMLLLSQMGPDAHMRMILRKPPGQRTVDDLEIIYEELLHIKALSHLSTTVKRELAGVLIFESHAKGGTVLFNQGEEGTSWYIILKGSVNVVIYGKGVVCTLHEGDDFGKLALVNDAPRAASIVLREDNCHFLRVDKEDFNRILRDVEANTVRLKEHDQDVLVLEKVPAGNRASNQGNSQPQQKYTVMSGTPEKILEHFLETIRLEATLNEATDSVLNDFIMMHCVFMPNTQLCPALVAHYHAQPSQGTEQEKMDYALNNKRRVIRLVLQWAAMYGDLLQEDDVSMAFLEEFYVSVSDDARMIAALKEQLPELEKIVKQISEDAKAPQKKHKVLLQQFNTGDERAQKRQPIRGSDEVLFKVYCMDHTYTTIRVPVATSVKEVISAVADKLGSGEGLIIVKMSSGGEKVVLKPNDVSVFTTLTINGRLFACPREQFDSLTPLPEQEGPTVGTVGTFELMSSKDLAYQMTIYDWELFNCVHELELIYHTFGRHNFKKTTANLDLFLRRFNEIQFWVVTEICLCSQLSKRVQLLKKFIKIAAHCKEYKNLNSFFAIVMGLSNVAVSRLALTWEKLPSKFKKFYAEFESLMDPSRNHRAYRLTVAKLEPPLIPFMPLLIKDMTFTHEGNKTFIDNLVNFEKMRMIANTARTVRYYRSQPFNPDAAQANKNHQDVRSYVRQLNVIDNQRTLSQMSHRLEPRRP
Test [16] has the same target. The test is described as follows: Confirmatory qHTS for antagonist of cAMP-regulated guanine nucleotide exchange factor 4 (EPAC2) (AID 1645885). Note: % is set by controls: 0 for no effect and ±100 for the full control effect; nearly all actives have a fitted effect of over 25% in size.
In test [17] the target is Rap guanine nucleotide exchange factor 3 (Homo sapiens) (UniProt O95398). The test is described as follows: Counterscreen qHTS for antagonist of cAMP-regulated guanine nucleotide exchange factor 3 (EPAC1) (AID 1645888).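 Note: fluorescence loss as bound BODIPY-GDP is released from Rap1B; % of control where 0% means no effect.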 In short, it runs like this: (§1)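 Rap1B–BODIPY-GDP (250 nM) with 50 uM GDP; compounds pin-transferred to 9.74 nM–152 uM final (activator) or from 7.32 nM upwards (inhibitor). Fluorescence Ex/Em 480/540 nm read at 5 and 30 min, then after adding cAMP or buffer, at room temperature.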
Chain of Rap guanine nucleotide exchange factor 3 (Homo sapiens) (O95398 whole entry, looked up): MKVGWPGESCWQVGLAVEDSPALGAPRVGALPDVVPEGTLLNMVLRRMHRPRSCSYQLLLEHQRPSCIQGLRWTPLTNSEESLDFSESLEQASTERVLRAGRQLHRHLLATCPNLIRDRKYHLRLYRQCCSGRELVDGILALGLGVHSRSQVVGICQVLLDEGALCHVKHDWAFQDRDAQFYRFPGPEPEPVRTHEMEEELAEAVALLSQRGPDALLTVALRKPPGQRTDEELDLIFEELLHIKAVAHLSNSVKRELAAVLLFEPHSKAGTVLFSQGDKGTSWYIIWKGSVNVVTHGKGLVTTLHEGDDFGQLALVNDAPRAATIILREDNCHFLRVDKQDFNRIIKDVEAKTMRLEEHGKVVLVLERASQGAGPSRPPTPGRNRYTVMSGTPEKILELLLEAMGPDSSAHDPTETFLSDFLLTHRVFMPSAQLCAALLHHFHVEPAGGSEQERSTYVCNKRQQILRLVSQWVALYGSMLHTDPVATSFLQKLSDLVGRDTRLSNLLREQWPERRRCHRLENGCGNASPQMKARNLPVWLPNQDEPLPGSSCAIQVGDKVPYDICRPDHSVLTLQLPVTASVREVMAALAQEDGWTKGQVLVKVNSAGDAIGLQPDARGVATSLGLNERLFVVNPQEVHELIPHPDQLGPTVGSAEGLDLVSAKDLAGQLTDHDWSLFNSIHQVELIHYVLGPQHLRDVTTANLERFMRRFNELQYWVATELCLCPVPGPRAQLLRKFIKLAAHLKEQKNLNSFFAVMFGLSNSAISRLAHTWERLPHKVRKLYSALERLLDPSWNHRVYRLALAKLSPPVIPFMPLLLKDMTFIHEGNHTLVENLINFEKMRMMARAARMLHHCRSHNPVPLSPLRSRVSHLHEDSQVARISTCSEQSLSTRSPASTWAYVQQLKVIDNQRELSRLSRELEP
On the technique in general: Counterscreens check selectivity or assay interference.

The target is the same in test [18]. The test is described as follows: Counterscreen qHTS for agonist of cAMP-regulated guanine nucleotide exchange factor 3 (EPAC1) (AID 1645889). Note: % of control where 0% means no effect; nearly all actives have a fitted effect of over 40% in size. In short, it runs like this: as §1

Structures are written as SMILES. Records with an inconclusive call do not appear. Active and inactive are the calls of the source. Unless noted, calls come from the whole dose curve; as a rule, active = well fitted curve in the direction sought with a large enough effect; inconclusive = small, poorly fitted or top-dose-only effect, or another doubt; inactive = no such curve, though single readings can be large; an effect the other way counts as inactive or inconclusive.

Chain of Furin (Homo sapiens) (P09958 whole entry, looked up): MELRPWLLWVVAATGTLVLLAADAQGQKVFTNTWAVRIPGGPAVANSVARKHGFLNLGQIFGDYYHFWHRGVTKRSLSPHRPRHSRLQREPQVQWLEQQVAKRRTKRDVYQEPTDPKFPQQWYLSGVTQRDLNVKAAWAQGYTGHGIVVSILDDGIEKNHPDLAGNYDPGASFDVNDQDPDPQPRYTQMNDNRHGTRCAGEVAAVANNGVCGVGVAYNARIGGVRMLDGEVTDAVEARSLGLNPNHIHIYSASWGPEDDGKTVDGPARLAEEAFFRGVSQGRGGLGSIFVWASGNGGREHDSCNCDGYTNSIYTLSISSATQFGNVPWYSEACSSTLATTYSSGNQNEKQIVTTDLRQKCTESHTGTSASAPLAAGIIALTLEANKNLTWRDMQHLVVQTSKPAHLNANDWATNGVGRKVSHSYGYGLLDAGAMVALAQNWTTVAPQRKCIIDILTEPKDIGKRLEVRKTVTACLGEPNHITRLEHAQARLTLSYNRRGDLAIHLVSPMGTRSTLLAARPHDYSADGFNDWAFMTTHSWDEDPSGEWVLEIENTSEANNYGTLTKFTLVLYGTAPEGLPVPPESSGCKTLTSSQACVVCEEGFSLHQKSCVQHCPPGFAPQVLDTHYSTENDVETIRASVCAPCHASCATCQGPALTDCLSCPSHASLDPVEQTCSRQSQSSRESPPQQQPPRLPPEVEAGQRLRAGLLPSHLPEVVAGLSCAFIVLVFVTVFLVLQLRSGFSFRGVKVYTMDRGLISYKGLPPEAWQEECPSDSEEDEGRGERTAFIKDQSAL
Chain of Tyrosyl-DNA phosphodiesterase 1 (Homo sapiens) (Q9NUW8 whole entry, looked up): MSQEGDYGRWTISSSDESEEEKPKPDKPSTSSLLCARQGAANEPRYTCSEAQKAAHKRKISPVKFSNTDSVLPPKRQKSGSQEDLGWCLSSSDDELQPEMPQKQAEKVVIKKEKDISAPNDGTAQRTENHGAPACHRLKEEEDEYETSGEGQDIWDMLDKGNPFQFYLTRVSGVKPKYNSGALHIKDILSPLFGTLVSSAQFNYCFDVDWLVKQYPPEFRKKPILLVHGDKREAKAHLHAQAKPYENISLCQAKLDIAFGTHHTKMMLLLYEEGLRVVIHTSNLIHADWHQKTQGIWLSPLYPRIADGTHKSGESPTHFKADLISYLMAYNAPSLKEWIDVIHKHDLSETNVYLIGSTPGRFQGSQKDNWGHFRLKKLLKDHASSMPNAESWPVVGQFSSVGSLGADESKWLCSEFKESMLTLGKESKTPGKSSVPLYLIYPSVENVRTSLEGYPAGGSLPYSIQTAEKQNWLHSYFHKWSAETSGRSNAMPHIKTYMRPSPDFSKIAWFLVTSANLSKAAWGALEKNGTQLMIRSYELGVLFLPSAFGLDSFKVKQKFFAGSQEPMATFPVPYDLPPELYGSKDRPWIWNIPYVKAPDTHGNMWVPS
Chain of Cytochrome P450 3A4 (Homo sapiens) (P08684 whole entry, looked up): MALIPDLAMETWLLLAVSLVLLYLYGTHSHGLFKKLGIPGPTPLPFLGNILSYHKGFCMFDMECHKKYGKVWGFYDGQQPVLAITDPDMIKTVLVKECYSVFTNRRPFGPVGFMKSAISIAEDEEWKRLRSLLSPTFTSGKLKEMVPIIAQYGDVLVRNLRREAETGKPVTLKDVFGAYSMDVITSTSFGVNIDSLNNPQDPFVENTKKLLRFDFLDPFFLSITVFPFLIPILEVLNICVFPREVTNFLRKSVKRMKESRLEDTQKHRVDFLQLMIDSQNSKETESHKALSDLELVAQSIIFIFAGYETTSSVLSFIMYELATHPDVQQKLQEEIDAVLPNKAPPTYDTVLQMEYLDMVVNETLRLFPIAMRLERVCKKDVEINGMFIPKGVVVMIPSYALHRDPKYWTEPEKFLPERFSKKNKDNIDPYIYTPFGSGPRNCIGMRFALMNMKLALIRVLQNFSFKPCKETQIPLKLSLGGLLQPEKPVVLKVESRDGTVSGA

As to `O=C(O)c1cc(-n2c(/C=C\c3ccc(F)cc3)nc3ccccc3c2=O)ccc1Cl`, the Potency entry in test [1] and in [3] was “inactive” in each case. Further, the Potency in test [2] was 39.8 µM (active); in test [4] it was 200 µM (active); in test [5], 141 µM (active).
On to `O=C(O[C@@H]1Cc2c(O)cc(O)cc2OC1c1ccc(O)c(O)c1)c1cc(O)c(O)c(O)c1` (some centres undefined), for which the Potency entry in test [6], in test [1], in test [3] and in test [11] was “inactive” each time. Moreover, the result in test [7] and in test [8] was inactive. Further, the activity change, negative = inhibition in test [9] (at 57.5 µM (top of the series)) was 6.43% (inactive). Moreover, the max response was -10% in test [9] (measured here: cell count channel max response) and -4.33% in test [9] (measured here: lipid channel max response). In addition, the Potency in [2] was 35.5 µM (active); in test [10], 14.1 µM (active); in test [4], 25.1 µM (active); in [5] it was 0.708 µM (active).
As for `Cc1ccc(NC(=O)CSc2ncccc2C(=O)Oc2ccccc2Cl)cc1Cl`, the Potency result in [1], in test [2] and in test [10] was “inactive” in each case.
With `O=C(O)CSc1nc2ccc(NC(=O)COc3ccc(Cl)cc3)cc2s1`, the Potency in test [12] was 11.2 µM (active); in [2], 31.6 µM (active); in [10] it was 20 µM (active); in test [4], 25.1 µM (active); in test [5], 28.2 µM (active). The Potency result in [1], in [3] and in [11] was “inactive” throughout.
As to `O=c1oc2ccccc2cc1-c1nnc(Nc2ccc(Cl)cc2Cl)s1`, the Potency entry in test [1] and in [11] was “inactive” throughout. Also, the Potency in test [2] is 31.6 µM (active); in test [10], 15.8 µM (active); in [4], 50.1 µM (active).
In the case of `COC(=O)c1ccc([C@H]2Nc3ccc(S(=O)(=O)Nc4ccc(C)cc4)cc3[C@H]3C=CC[C@H]32)cc1`, the Potency entry in test [1], in test [3] and in test [11] was “inactive” each time. In addition, the results for the Potency in test [2], in test [10] and in test [5] were 25.1 µM (active), 17.8 µM (active) and 100 µM (active), respectively.
In the case of `O=C(OCC#CCSc1nnc(-c2cccc3ccccc23)o1)c1ccc(C(F)(F)F)cc1`, the Potency in test [1] was 41.8 µM (active). The Potency result in test [2] and in test [10] was “inactive” each time.
For `Cc1cc(NC(=O)c2ccc(Cl)c(Cl)c2)ccc1-c1cc2ccccc2oc1=O`, the Potency in [1] was 66.3 µM (active); in test [2], 44.7 µM (active); in test [10], 31.6 µM (active). Moreover, the Potency result in [4] and in [11] was “inactive” throughout.
In the case of `Cc1csc2nc(COC(=O)c3ccc(NC(=O)c4ccccc4Br)cc3)cc(=O)n12`, the Potency in test [1] is 59.1 µM (active). The Potency result in test [2] and in [10] was “inactive” in each case.
As for `O=C(O)c1c(-c2ccccc2)oc2ccc(OCc3ccc(Cl)c(Cl)c3)cc12`, the Potency in [1] was 66.3 µM (active); in test [2] it was 17.8 µM (active); in test [3], 8.91 µM (active); in test [10], 3.98 µM (active); in test [5] it was 17.8 µM (active); in test [13], 75.7 µM (active). Besides, the Potency result in test [4], in test [11] and in test [18] was “inactive” in each case. Also, the call in test [14], in test [15] and in [17] was inactive. Moreover, the activity change, negative = inhibition in test [16] is 10.2% [at 12.7 µM] (inactive).
